In the library only some 4.8% were active in any assay of this set; here they are far more common.
DAX1 inh-1: inhibitors of DAX1 repression of SF-1 activated StAR promoter; HEK293T StAR-luciferase reporter, SF-1/DAX-1 repression relief; inhibition, % at 6.8 µM; 1.1% of 370,000 active; AID 652010;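 active means inhibition above the mean over all tested compounds plus 3 SD, cut at about 3.6% in these data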;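 further: 0% = DAX-1 cells with DMSO and 100% = cells lacking DAX-1 with DMSO; higher inhibition means more luminescence from relief of DAX-1 repression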
ssDAF-12 act: activates DAF-12 receptor from parasite S. stercoralis | HEK293 ssDAF-12/GRIP1 lit1-tk-luc reporter, luminescence; % of 3 µM dafachronic acid response | activation, % at 6.8 µM | 1% of 370,000 active;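 active means activation above the mean over all tested compounds plus 3 SD, cut at about 0.9% in these data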;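 further: 0% = DMSO-only wells and 100% = 3 µM delta7-dafachronic acid wells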
SMARCA2 act: SMARCA2 function activation, primary screen. 1% of 370,000 active. MG213 cells, MMTV-luciferase reporter, dexamethasone, overnight. activation, % at 9.1 µM. AID 652017; in the data active means activation above about 7.8%;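 further: 0% = vehicle wells and 100% = reference activator wells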
hgDAF-12 ag: activates the H. glycines DAF-12 receptor ligand-binding domain; HEK293 GAL4-hgDAF12 UAS-luciferase reporter, agonist luminescence; normalized to butyrate control; activation, % at 6.8 µM; 1.8% of 370,000 active; AID 687014;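 active means activation above a cutoff set at the mean of all screened compounds plus 3 SD, cut at about 10% in these data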;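 further: 0% = DMSO wells and 100% = sodium butyrate wells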
hcDAF-12 act: activators of H. contortus DAF-12 nuclear receptor; HEK293 hcDAF-12 lit1-tk-luc reporter, luminescence; 0% DMSO, 100% Δ7-dafachronic acid; activation, % at 6.8 µM; 1.4% of 370,000 active;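 active means activation above the mean of all tested compounds plus 3 SD, cut at about 5.5% in these data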;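 further: 100% = response to 3 µM Δ7-dafachronic acid high control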
DAX1 inh-2: inhibitors of human orphan nuclear receptor DAX1 (NR0B1); P51843; HEK293 Gal4-DAX1 luciferase reporter, luminescence; inhibition, % at 6.75 µM; 0.99% of 340,000 active; AID 504766;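 active means inhibition above the mean over all tested compounds plus 3 SD, cut at about 4.2% in these data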;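 further: 0% = DAX1-transfected cells with DMSO and 100% = empty-vector control cells with DMSO; inhibition shows as a rise in luminescence from relieved DAX1 repression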
Target sequence (P51843 207-470 limits assumed): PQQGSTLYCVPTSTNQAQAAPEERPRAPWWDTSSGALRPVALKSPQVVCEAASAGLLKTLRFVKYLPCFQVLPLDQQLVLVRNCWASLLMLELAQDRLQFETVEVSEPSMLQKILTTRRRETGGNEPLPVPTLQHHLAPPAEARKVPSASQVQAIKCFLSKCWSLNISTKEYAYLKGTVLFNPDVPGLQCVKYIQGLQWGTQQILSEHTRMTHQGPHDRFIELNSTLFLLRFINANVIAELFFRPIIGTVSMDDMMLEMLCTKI
Numbers without * were called inactive; · = no result given.

SMILES	DAX1 inh-1	ssDAF-12 act	SMARCA2 act	hgDAF-12 ag	hcDAF-12 act	DAX1 inh-2
Cc1ccc(-c2nnn(CC(=O)N(CC(=O)NC3CCCCC3)c3ccccc3F)n2)o1	0	-2	-2	-1	-1	4.2*
CCCC[C@@H]1CNCCN1CC1(c2ccccc2)CC1	0	-1	0	2	1	0
Cc1[nH]n(-c2ccccc2)c(=O)c1/C=N/O	0	-1	-1	-2	0	0
CCOc1ccccc1-c1n[nH]c(=S)o1	0	1.0*	0	3	6.4*	-2
CCCCn1c(N)c(N(CC(C)C)C(=O)c2cc(Cl)nc3ccccc23)c(=O)[nH]c1=O	0	1.1*	-1	0	0	0
CCOC(=O)N1CCN(Cc2nnc(-c3cccc(Br)c3)o2)CC1	0	-1	-4	-3	-2	1
CCOC(=O)N(C)C[C@H]1OCc2cnnn2CCCC(=O)N([C@@H](C)CO)C[C@@H]1C	1	-1	-4	2	2	1
O=c1c2ccccc2oc2ccc(-c3ccc4[nH]ccc4c3)cc12	5.0*	0	4	11*	5	4
c1ccc(-c2nc3c4ccccc4ccn3c2CC2CCCCC2)cc1	1	1	4	6	5.6*	·
CC(=O)Nc1sc2c(c1C#N)CCCCC2	0	-1	1	1	-1	0
C[C@@H]1CCCCO[C@@H](CN(C)C(=O)CCCN(C)C)[C@@H](C)CN([C@H](C)CO)C(=O)c2cc(NC(=O)CCC(F)(F)F)ccc2O1	1	-1	-5	-2	0	-1
O=C(COc1ccccc1)NCC(c1ccco1)N1CCN(c2ccccc2)CC1 (stereo not drawn)	-2	-1	-1	12*	0	-2
CCOC(=O)C1CCN(C(=O)c2ccc(N(C)S(=O)(=O)c3ccc(OC)cc3)cc2)CC1	-1	-2	-1	2	-2	1
CN1CCN(c2nc(-c3ccc(C(C)(C)C)cc3)nc3ccccc23)CC1	2	-1	-1	2	6.2*	0
CC1CCCN(C(=S)Nc2ccc(Nc3ccccc3)cc2)C1 (stereo not drawn)	2	1.3*	-1	11*	1	·
Cc1nc2ccc(S(=O)(=O)N(C)CC(=O)NCc3ccc(N(C)C)cc3)cc2s1	1	-1	-2	-3	-2	0
CCCCN(C(=O)c1oc2ccc(OCC)cc2c1C)c1c(N)n(CC(C)C)c(=O)[nH]c1=O	4.2*	-1	-2	0	2	0
N#CCCN/N=C(/Cc1nc2ccccc2[nH]1)c1cccc(Cl)c1	0	1.3*	1	1	4	0
COc1ccc(NC(=S)N2CCC(c3ccccc3)C2)cc1 (stereo not drawn)	2	0	6	12*	4	1
Cc1ccc(Oc2ccc(Cl)cc2N)cc1	0	-1	4	8	1	2
COC(=O)c1cc(C(c2ccccc2O)C2CCC(C)(C)O2)n2ccccc12 (stereo not drawn)	-1	-1	-2	0	0	·
Cc1ccc(C(=O)Nc2cccc(C(=O)N/N=C/c3ccc(O)cc3)c2)cc1	1	0	5	7	5.9*	-1
COc1ccc(CNC(=O)c2noc3c2CCCCC3)cc1	1	-1	2	8	2	1
Cc1cc(C(=O)COC(=O)c2n[nH]c(=O)c3ccccc23)c(C)n1C	3	-1	5	6	-1	0
O=C1NC(=S)N/C1=C/c1cccnc1	0	-2	-2	12*	-2	3
SMILES	DAX1 inh-1	ssDAF-12 act	SMARCA2 act	hgDAF-12 ag	hcDAF-12 act	DAX1 inh-2
Cc1ccc(C)c(NC(=S)NCCCN2CCOCC2)c1	1	0.9*	1	3	-1	0
CCN(C(=O)COC(=O)C1CCN(S(=O)(=O)c2cccs2)CC1)c1ccccc1	0	-1	3	1	-2	0
CCC(=O)N/C(N)=N/c1nc2ccccc2o1	2	-1	1	7	2	5.4*
Cn1c(SCC(=O)NNC(=O)c2ccccc2O)nnc1-c1ccccc1	1	0	4	1	6.1*	0
COC(=O)c1c(N)c2ccccc2[nH]c1=O	0	-1	-2	1	1	1
Oc1ccc2ccccc2c1/C=N/Nc1nnc(-c2ncc[nH]2)c2ccccc12	0	-1	-2	-3	0	-2
c1cc(-c2noc(CC3CCCCC3)n2)ccn1	1	0	6	2	0	0
COCCNc1cnn(-c2ccccc2)c(=O)c1Cl	0	-2	-3	1	2	4.9*

High-throughput results (PubChem)
